Compounds with a hit are over-represented: about 2.8% of the library has one in this group of screens.
HEK293 viab: GF-AFC viability counterscreen for inhibitors of alpha-synuclein gene (SNCA) expression | HEK-293-SNCA-luc viability, GF-AFC fluorescence, 24 h | Potency, µM (series often up to 57.1 µM), for the others: at the top dose activity change, negative = cytotoxicity, most hits filed as cytotoxic | 0.12% of 150,000 active;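 further: potency means the concentration at half of the fitted maximal effect; 0% = DMSO-treated cells and -100% = medium-only wells without cells; nearly all actives have a fitted effect of over 30% in size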
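HEK-293-SNCA-luc cells (1500/well) plated 24 h, then exposed 24 h to a dilution series; GF-AFC added 30 min at 37C, fluorescence 405/540 nm; normalised to medium-only and DMSO wells, Hill fit.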
SNCA expr inhib: Primary qHTS assay for inhibitors of alpha-synuclein gene (SNCA) expression. HEK-293 SNCA-luciferase knock-in, luminescence, 24 h. Potency, µM (titrated, usually from 57.2 µM), inactives show at the highest dose activity change, negative = inhibition, actives largely listed as inhibitors. 0.17% of 140,000 active;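 further: potency means the concentration at half of the fitted maximal effect; plate controls were DMSO cells for no effect and cell-free wells for full effect; nearly all actives have a fitted effect of over 45% in size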
KDM5B inhibitor: Primary screen for KDM5B Histone Demethylases FDH-coupled qHTS | Potency, µM (top dose mostly 57.7 µM), usual class: inhibitors | KDM5B demethylase, FDH-coupled NADH fluorescence (FDH is formaldehyde dehydrogenase) | Lysine-specific demethylase 5B (Homo sapiens), Q9UGL1 | AID 1347165, 2019 | 2.6% of 220,000 active; further: potency means the concentration at half of the fitted maximal effect; 0% is about no effect; nearly all actives have a fitted effect of over 70% in size
Target sequence (Q9UGL1 whole entry, looked up): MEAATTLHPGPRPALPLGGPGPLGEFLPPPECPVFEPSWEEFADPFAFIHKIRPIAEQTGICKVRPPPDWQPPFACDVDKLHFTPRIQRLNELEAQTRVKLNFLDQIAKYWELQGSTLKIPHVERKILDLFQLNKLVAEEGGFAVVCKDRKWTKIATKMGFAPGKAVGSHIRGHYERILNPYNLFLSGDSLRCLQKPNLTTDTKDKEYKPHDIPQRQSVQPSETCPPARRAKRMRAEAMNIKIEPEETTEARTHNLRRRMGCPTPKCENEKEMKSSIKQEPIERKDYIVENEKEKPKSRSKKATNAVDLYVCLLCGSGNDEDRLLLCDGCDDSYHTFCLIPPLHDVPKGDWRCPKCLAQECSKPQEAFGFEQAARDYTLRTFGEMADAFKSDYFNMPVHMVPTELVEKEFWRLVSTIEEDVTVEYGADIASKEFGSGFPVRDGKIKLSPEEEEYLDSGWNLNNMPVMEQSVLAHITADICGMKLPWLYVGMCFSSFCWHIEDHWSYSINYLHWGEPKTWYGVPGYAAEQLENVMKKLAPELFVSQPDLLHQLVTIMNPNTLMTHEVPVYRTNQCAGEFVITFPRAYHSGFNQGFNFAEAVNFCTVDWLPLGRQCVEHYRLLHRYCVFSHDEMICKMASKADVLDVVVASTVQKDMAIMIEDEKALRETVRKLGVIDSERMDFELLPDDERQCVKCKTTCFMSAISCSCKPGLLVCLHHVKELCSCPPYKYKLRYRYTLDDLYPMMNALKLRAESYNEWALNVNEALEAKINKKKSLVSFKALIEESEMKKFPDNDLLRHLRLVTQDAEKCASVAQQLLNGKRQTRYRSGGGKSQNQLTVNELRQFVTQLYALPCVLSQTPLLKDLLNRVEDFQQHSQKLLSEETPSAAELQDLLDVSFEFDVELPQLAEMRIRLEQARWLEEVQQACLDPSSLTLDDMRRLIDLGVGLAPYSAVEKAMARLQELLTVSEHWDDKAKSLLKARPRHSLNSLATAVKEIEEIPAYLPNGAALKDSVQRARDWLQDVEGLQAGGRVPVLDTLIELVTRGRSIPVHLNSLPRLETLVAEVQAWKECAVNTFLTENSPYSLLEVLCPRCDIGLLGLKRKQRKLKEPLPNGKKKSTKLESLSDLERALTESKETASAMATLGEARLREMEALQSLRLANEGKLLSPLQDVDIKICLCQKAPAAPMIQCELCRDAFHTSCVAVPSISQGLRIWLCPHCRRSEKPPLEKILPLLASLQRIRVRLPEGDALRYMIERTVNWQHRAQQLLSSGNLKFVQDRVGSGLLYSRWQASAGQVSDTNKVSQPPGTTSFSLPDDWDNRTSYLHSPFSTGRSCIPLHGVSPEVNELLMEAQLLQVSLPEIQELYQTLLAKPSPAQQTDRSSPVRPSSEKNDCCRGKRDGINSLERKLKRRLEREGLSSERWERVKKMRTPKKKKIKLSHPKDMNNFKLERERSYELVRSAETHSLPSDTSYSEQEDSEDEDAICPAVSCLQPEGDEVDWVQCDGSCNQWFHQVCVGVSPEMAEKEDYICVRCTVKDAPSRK
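Inhibition is measured as reduced NADH fluorescence generation from FDH coupling to formaldehyde release. Truncated KDM5BΔAP at 200 nM final acts on H3K4me3 peptide (12.5 µM in substrate mix) in pH 7.5 HEPES buffer with Tween-20, 30 min, room temperature.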
IP6K1 inh: Primary qHTS assay for small molecule inhibitors of Inositol hexaphosphate kinase 1 (IP6K1); Inositol hexakisphosphate kinase 1 (Homo sapiens), Q92551; IP6K1 kinase, ADP-Glo luminescence, 2 h; active compounds read low; activity change, % (series mostly up to about 58 µM); 0.81% of 140,000 active; AID 1645851, 2021; in the data active means activity change below about -25%; further: on the % scale 0 is the no-effect control and ±100 the full control effect
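ADP-Glo luminescence measures ADP made by human IP6K1 during a 2 h RT reaction with ATP/IP6 (mix at 1.3 mM/130 uM); top library doses 57.5 and 19.1 uM final.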
* = called active by the depositor; i = inactive; u = inconclusive; x = no result shown; ! = a repeat was not active; [ ] = another dose, or the depositor's remark. Unless noted, the call rests on the fitted dose curve; in most records, active means well fitted curve in the direction sought with a large enough effect; inconclusive means small, poorly fitted or top-dose-only effect, or another doubt; inactive means no such curve, though single readings can be large; an effect the other way counts as inactive or inconclusive.

SMILES | HEK293 viab | SNCA expr inhib | KDM5B inhibitor | IP6K1 inh
CCOc1ccc(C2Cn3nnc(-c4nc(-c5ccccc5)no4)c3CO2)cc1 (centres undefined) | 5.8% | 80.1% | 28.2µM* | 1.9
CN(C)CCNC(=O)CCC[C@@H]1[C@H]2CCCN3CCC[C@@H](CN1C)[C@@H]23 | -6.9% | u | i | -4.8
N#Cc1cccc(C(=O)NCCc2cccc3cccnc23)c1 | x | x | i | x
O=C(CCn1nnc2ccccc21)OCC(=O)c1ccccc1 | x | x | i | x
CCC(C(=O)NCc1nnc2ccc(-c3ccc(OC)cc3)nn12)c1ccccc1 (centres undefined) | 1.5% | 14.6% | 25.1µM* | 10.0
Cc1nn(-c2ccccc2)c2c1C(C)N(C1CCCN(C(=O)Nc3ccccc3)C1)C2=O (centres undefined) | x | x | x | 7.6
CC(Cc1ccco1)NC(=O)C1CCCO1 (centres undefined) | x | x | i | x
CC(=O)N1C[C@@H]2CCCN3CCC[C@@H]([C@H]23)[C@H]1CCCC(=O)N1CCN(c2ccccn2)CC1 | 9.6% | -7.7% | 31.6µM* | 0.9
O=C(Nc1ccc(Cl)cc1Cl)c1ccn2cncc2c1 | -3.8%[87.6 µM] | 64.0%[87.6 µM] | 35.5µM* | 0.4
Cc1cccc(-c2ccc3c(c2)C(=O)N2CC[C@H](NC(=O)c4cccs4)C[C@H]2C(=O)N3)c1C | -9.4% | -24.5% | u | 5.3
N#Cc1cccnc1-c1cccc(C(=O)NCCNC(=O)c2cccc(Cl)c2)c1 | -33.8% | 8.4% | x | -2.4
COc1ccc(-n2c(SCC(=O)N3CCc4ccccc43)nc3c(c2=O)SCC3)cc1 | x | x | i | x
COc1cc(-c2onc(C)c2C(=O)NCCCCc2ccccc2)cc(OC)c1OC | -1.1% | -1.4% | 25.1µM* | -4.1
CCOC(=O)c1nn(Cc2ccc(OC)cc2)c2c1CN(C(=O)c1ccc3nc[nH]c3c1)CC2 | 2.7% | -3.1% | 31.6µM* | 0.7
O=C(N[C@H]1CCN2C(=O)c3cc(-c4ccsc4)ccc3NC(=O)[C@@H]2C1)c1cccs1 | -4.6% | -5.8% | 22.4µM* | -11.2
Cc1cn2nc(C(=O)Nc3cccc(F)c3C)cc2c(N2CCCC2)n1 | u | 4.2% | 25.1µM* | 0.0
N#CC(C(=O)CCc1ccccc1F)C(=O)Nc1ccccc1Cl (centres undefined) | x | x | i | x
O=C(C1CCC1)N1CCCC(Cc2nc(C3CCOCC3)no2)C1 (centres undefined) | 8.6% | -5.3% | 35.5µM* | 13.0
c1cc(Cn2ccc3c(N4CCOCC4)nc(-c4cncnc4)cc32)ccn1 | -6.1%[87.6 µM] | -1.7%[87.6 µM] | i | 0.2
CC1(C(=O)NCCCn2ccnc2)CCc2cnc(NCc3ccccc3)nc21 (centres undefined) | -5.6%[87.6 µM] | u | 39.8µM* | 1.6
Cc1cccc2nnc(N3CCN(C(=O)c4ccco4)CC3)n12 | 7.1% | u | 22.4µM* | 7.2
OC1CC(c2cc(N3CCN(c4nsc5ccccc45)CC3)ncn2)C1 (centres undefined) | u | u | 31.6µM* | 116.2
O=C(NCCN1CCCCC1)c1cccnc1N1CC2CC(C1)[C@H]1CCCC(=O)N1C2 (some centres undefined) | -9.2% | u | 28.2µM* | -1.5
COc1ccc(-c2nc3cc(C)ccc3cc2CN2CCCC(CO)C2)cc1OC (centres undefined) | -7.7% | -2.1% | i | 18.8
CC(C)c1ccc(CCNC(=O)Cn2ncc3ccccc3c2=O)cc1 | x | x | i | x
SMILES | HEK293 viab | SNCA expr inhib | KDM5B inhibitor | IP6K1 inh
COCCNC(=O)C1(C)CN(Cc2ccccc2)Cc2ccc(NCC(C)C)nc21 (centres undefined) | u | u | u | 5.7
O=C(NC1CCOCC1)c1cc(-c2ccccc2F)cc2c1OCCN2Cc1cccnc1 | -11.8% | -6.9% | 22.4µM* | -11.8
O=C(NCCC1=CCCCC1)c1cccnc1N1CC2CC(C1)[C@H]1CCCC(=O)N1C2 (some centres undefined) | -22.6% | -14.8% | 28.2µM* | 13.9
Cc1ccc(N2CC(c3noc(-c4cccc(N(C)C)c4)n3)CC2=O)cc1 (centres undefined) | u | 2.8% | 35.5µM* | 15.4
COc1ccc(-c2nc(C)nc3c2CN(Cc2ccc(NC(C)=O)cc2)CC3)cc1 | 3.7% | 5.9% | 22.4µM* | 7.8
CCc1ccccc1NC(=O)c1cc2c(N3CCSCC3)nc(C)cn2n1 | 2.7% | -10.8% | 28.2µM* | -18.0
CC(C)c1noc(-c2ccn3c(CNC(=O)c4ccccc4)nnc3c2)n1 | 4.4% | -13.2% | i | -6.6
CCC(C)NC(=O)Nc1cc(C(=O)NC)ccc1C (centres undefined) | x | x | i | x
COCCn1c(C)cc(C(=O)CSc2nnc(Nc3cccc(C)c3)s2)c1C | x | x | i | x
O=C(NC1CCCC1)c1ccc2nnc(-c3cncc(Cl)c3)n2c1 | -5.0% | 6.8% | 100µM* | 9.6
Cc1nc2scc(CC(=O)NCCC(C)C)n2c(=O)c1-c1cc(C)n(-c2cc(F)ccc2F)n1 | -18.9% | u | 28.2µM* | 9.0
COc1ccc(OC2CCN(C(C)=O)CC2)c(C(=O)NC(C)Cc2cccs2)c1 (centres undefined) | 0.1% | -15.5% | 28.2µM* | 6.1
O[C@@H]1CCN(c2nccc(C3(c4ccccc4Cl)CCNCC3)n2)C1 | -14.2% | 12.2% | 28.2µM* | 16.3
COc1cccc(CNC(=O)c2cc(-c3ccsc3)nc3c2cnn3C)c1 | -22.9%[87.6 µM] | u | x | -2.9
COc1ccc2[nH]c3c(c2c1)CCNC31CCN(C(=O)C2CC=CC2)CC1 | -6.9%[12.5 µM] | 8.0% | 22.4µM* | -3.2
O=C(NCC1CC1)C1CCCCN1Cc1ccc(-c2cccs2)cc1 (centres undefined) | 11.4%[12.5 µM] | -24.5% | x | -18.4
COc1ccc(Nc2ccnc(N3CCCC(C(=O)N4CCCC(C)C4)C3)n2)cc1 (centres undefined) | -11.0%[12.5 µM] | -3.2% | x | 12.4
O=C1OCCN1CCNc1ccc(-c2nc(-c3ccccc3F)no2)cn1 | -13.9% | -10.7% | 28.2µM* | 9.8
Cn1cc(CN2C[C@@H]3C[C@H](C2)c2ccc(NC(=O)COc4ccccc4)c(=O)n2C3)c2ccccc21 | -13.5% | u | 28.2µM* | -9.8
Cc1ccc(NC(=O)C(=O)c2c(C)[nH]c3ccccc23)cc1 | x | x | i | x
Cc1cccc(C)c1Nc1c(-c2ccccc2O)nc2cnccn12 | x | x | i | x
O=C(C1CCN(c2nccc(Nc3ccccc3Cl)n2)CC1)N1CCC(c2ccccc2)CC1 | -7.7% | u | x | 1.8
Cc1ccccc1CN1C(=O)c2ccccc2Sc2ccc(C(=O)O)cc21 | 2.0% | 0.5% | i | 31.9
CN(C)C[C@@H]1CN(c2ncccn2)C[C@H]1NS(=O)(=O)Cc1ccc(F)cc1 | -3.8% | -2.1% | 25.1µM* | 7.5
N#Cc1cccc(-c2cn3c(n2)N(C(=O)c2ccccc2F)CCC3)c1 | -7.0% | 3.8% | 20µM* | 5.2
Cn1ncc2c(C(=O)Nc3cccc(C(F)(F)F)c3)cc(-c3ccc(F)cc3)nc21 | x | x | x | -7.5
Cc1ccc(C(=O)COC(=O)CCC(=O)Nc2cc(C(F)(F)F)ccc2Cl)cc1[N+](=O)[O-] | x | x | i | x
N#Cc1cccc(N2CCC3(CC(=O)NC3=O)C2)n1 (centres undefined) | 3.8% | -27.8% | 28.2µM* | 6.6
